Results: PubChem BioAssay
Calls of active or inactive are those of the source.

Target: Dihydroorotate dehydrogenase (quinone), mitochondrial (Plasmodium falciparum (isolate 3D7)) (UniProt Q08210)
Assay: inhibition of P. falciparum DHODH – biochemical, C-terminal His tag, absorbance 600 nm, primary screen (AID 1175);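 note: recombinant parasite enzyme with a five histidine tag at its C terminus; test concentration not given here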
Details: PfDHODH enzyme, DCIP absorbance 600 nm; higher = more signal, called active from +8 up or from −8 down

Sequence of Dihydroorotate dehydrogenase (quinone), mitochondrial (Plasmodium falciparum (isolate 3D7)) (Q08210 whole entry, looked up): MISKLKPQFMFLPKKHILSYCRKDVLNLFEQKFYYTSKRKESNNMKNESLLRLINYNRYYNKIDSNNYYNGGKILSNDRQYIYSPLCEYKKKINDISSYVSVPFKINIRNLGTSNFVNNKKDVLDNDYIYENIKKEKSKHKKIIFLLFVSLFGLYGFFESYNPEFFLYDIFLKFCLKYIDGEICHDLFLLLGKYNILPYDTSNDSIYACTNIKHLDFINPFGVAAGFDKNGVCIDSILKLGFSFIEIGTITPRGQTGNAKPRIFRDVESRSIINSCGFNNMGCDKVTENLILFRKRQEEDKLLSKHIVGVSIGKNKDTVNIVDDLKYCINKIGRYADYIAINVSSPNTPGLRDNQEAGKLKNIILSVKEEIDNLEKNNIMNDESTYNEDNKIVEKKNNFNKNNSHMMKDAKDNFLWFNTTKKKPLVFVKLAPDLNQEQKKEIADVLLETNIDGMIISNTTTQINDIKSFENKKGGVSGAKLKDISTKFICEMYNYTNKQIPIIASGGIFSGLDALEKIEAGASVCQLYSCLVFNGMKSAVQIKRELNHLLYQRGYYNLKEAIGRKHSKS

Composite z-score, inactive:
CC(C)OC(=O)C=C1C[C@@H](c2ccc(C#N)cc2)O[C@@H](c2ccc(C#N)cc2)O1 0.382, CO[C@@H]1COC(=O)CC=C[C@@H](C)COC(=O)[C@H](COCc2ccccc2)NC(=O)CC=C[C@H]1C 0.777, CO[C@@H]1COC(=O)CC=C[C@@H](C)[C@@H]2C=C[C@H](O)[C@@H](COC(=O)CCC[C@H]1C)O2 -0.24, O=C1[C@H]2[C@H]3[C@H](O)[C@H](O)CC(=NO[C@@H]4O[C@H](CO)[C@@H](O)[C@H](O)[C@H]4O)[C@H]3CC[C@H]2C(=O)N1Cc1ccc2c(c1)OCO2 0.461, C=CC[C@@H]1C=C[C@H](ON=Cc2ccc(C(=O)N3[C@H](c4ccc(C)cc4)[C@@H](C)CC[C@H]3C(=O)OC)cc2)[C@@H](CO)O1 0.16, COCCOC(=O)N1C(=O)[C@@]2(c3cc(C#Cc4ccc(OC)cc4)ccc31)[C@H](c1ccc(O)cc1)N1[C@H](c3ccccc3)[C@H](c3ccccc3)OC(=O)[C@H]1[C@@H]2C(N)=O -0.0395, CC(C)(C)N1CC=CC23O[C@@H]4C=CCCOC(=O)C4[C@H]2C(=O)N(CCCCCO)[C@@H]3C1=O (stereo partly specified) -0.16, COCCOC(=O)N1C(=O)[C@@]2(c3cc(C#Cc4ccc(OC)cc4)ccc31)[C@H](C(=O)N1CCN(c3ncccn3)CC1)[C@H]1C(=O)O[C@H](c3ccccc3)[C@H](c3ccccc3)N1[C@@H]2c1ccc(OCCO)cc1 -1.62, COC(=O)[C@@H]1CC[C@H](C)[C@@H](c2ccc(C)cc2)N1C(=O)c1ccc(C=NOC(C)CN2CCCCc3nc(C)c(C)cc32)cc1 (stereo partly specified) 0.613, CC(C)CON=C1[C@H]2CCn3c(=O)n(-c4ccccc4)c(=O)n3[C@H]2[C@H](O)[C@@H]2O[C@H]12 -0.422, COCC(=C=CC[C@@H](O)c1ccccc1OCCO)CCO -1.59, O=C1O[C@@H](c2ccccc2)[C@@H](c2ccccc2)N2[C@@H](c3ccc(OCCO)cc3)[C@]3(C(=O)Nc4ccc(C#CCCO)cc43)[C@@H](C(=O)N3CCCCCCC3)[C@H]12 0.221, C#C[C@@H]1Oc2ccccc2S(=O)(=O)N2CCC[C@H]12 0.515, CCCC[C@H]1OB(O)C[C@H]2C1=C(C)C[C@H]1C(=O)N(C)C(=O)[C@H]12 -0.829, O=C1[C@H]2[C@H]3[C@H](O)[C@H](O)CC(=NOC[C@@H](O)COCc4ccco4)[C@H]3CC[C@H]2C(=O)N1c1cccc(Oc2ccccc2)c1 -0.365, CC(C)[C@H](NC(=O)OC(C)(C)C)[C@@H](O)CC(=O)OC(C)(C)C 0.0945, CO[C@H]1COC(=O)CC=C[C@H](C)[C@@H](NS(=O)(=O)c2ccc(C)cc2)COC(=O)CC=C[C@@H]1C -2.98, CCOC(=O)CCN1C(=O)[C@H]2[C@H]3[C@H](O)[C@H](O)CC(=O)[C@H]3CC[C@H]2C1=O -2.85, NC(=O)NCC#Cc1ccc2c(c1)[C@]1(C(=O)N2)[C@H](c2ccc(O)cc2)N2[C@H](c3ccccc3)[C@H](c3ccccc3)OC(=O)[C@H]2[C@@H]1C(=O)N1CCCCCCC1 -0.127, CCOC(=O)C[C@H]1[C@H](OC(=O)c2ccc(C(=O)c3ccccc3)cc2)[C@@H](NC(=O)c2ccc(-c3ccccc3)cc2)c2cc(OCCCO)ccc2N1C(=O)c1ccc2ccccc2n1 -1.69, O=C1[C@H]2[C@H]3[C@H](O)[C@H](O)CC(=NO[C@@H]4O[C@H](CO)[C@@H](O)[C@H](O)[C@H]4O)[C@@H]3CC[C@H]2C(=O)N1Cc1ccccc1 0.261, CC(C)(C)N1C(=O)[C@H]2[C@H]3[C@H](O)[C@H](O)CC(=NOCc4ccccc4)[C@@H]3CC[C@H]2C1=O -1.36, C[C@@H](c1ccccc1)N1C(=O)[C@H]2[C@H]3[C@H](O)C=CC(=O)[C@@H]3CC[C@H]2C1=O -0.366, CC(C)(C)N1C(=O)[C@H]2[C@H]3[C@H](O)[C@H](O)CC(=NO[C@@H]4O[C@H](CO)[C@@H](O)[C@H](O)[C@H]4O)[C@@H]3CC[C@H]2C1=O 0.0902, CCOC(=O)NN=C1C[C@@H](O)[C@@H](O)[C@@H]2[C@@H]3C(=O)N(C(C)(C)C)C(=O)[C@@H]3CC[C@@H]12 0.0062, COC(=O)[C@H](C)NC(=O)CCC1CC(OC(=O)NCCc2ccc(F)cc2)CC2(CCCC(COC(=O)NCCc3ccc(Cl)cc3)O2)O1 (stereo partly specified) -0.532, COc1ccccc1CN1C(=O)c2ccccc2[C@@H](C(=O)NCC(F)(F)F)[C@@H]1c1ccc(CO)cc1 0.338, C[C@H]1Cc2c(-c3ccccc3)nc3c(c2CO1)CN(CCOc1ccccc1)CC3 -0.0439, COCCCNC(=O)[C@@]1(CCS(=O)(=O)c2ccccc2)N=C(c2ccc(OCCCO)cc2)O[C@H]1c1ccccc1 0.514, O=C1CCCC2OC12C(O)CCc1ccccc1 (stereo unspecified) -0.103, COC(=O)CC=C[C@H](C)[C@@H](OCc1ccccc1Br)C(C)C -0.216, CO[C@H]1COC(=O)[C@@H]2CCCN2C(=O)[C@@H](C)COC(=O)CC=C[C@@H]1C -1.95, CC(C)=CCCC(C)=CCON=C1[C@H]2CCn3c(=O)n(C)c(=O)n3[C@H]2[C@H](O)[C@@H]2O[C@H]12 -0.251, CN1C(=O)C2C=CC(C(O)C(c3ccccc3)c3ccccc3)N(NC(=O)OC(C)(C)C)C2C1=O (stereo unspecified) -1.08, CCOC(=O)CCN1C(=O)[C@H]2[C@H]3[C@H](O)[C@H](O)CC(=NNC(=O)OCc4ccc(OC)cc4)[C@@H]3CC[C@H]2C1=O 0.489, CC(CCC(=O)OC[C@H]1O[C@H](C#Cc2ccccc2)C=C[C@@H]1Oc1ccc(C)cc1)=NO[C@@H](C)c1cn([C@H](CO)Cc2ccccc2)nn1 -2.15
